Shown are actives, neighbours in structure and some others; about 2.5% of the full set was active somewhere.
POLK inh – qHTS for Inhibitors of Polymerase Kappa; DNA polymerase kappa (Homo sapiens), Q9UBT6; purified Pol kappa, fluorescent DNA synthesis assay, 10 min; Potency, µM (titrated, usually from 107 µM), hits mostly inhibitors; 0.53% of 400,000 active; AID 588579, 2011
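10 nM Pol kappa preincubated 15 min at room temperature with compounds, then reaction started with substrate at 50 nM final. Fluorescence read kinetically at 0 and 10 min; buffer-only wells served as negative control.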
Pol eta inh – qHTS for Inhibitors of Polymerase Eta; recombinant Pol eta, fluorescent DNA replication assay; Potency, µM (top dose mostly 114 µM), most hits filed as inhibitors; 1.2% of 390,000 active
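Pol eta at 10 nM preincubated with compounds 15 min at room temperature; reaction started with fluorescent substrate (50 nM final) and read kinetically at 0 and 10 min.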
POLI inh – qHTS for Inhibitors of Polymerase Iota. 1% of 390,000 active. Pol iota fluorescent replication assay, 10 min. AID 588590, 2011. Potency, µM (doses to about 115 µM), usual class: inhibitors
Target sequence (Q9UNA4 whole entry, looked up): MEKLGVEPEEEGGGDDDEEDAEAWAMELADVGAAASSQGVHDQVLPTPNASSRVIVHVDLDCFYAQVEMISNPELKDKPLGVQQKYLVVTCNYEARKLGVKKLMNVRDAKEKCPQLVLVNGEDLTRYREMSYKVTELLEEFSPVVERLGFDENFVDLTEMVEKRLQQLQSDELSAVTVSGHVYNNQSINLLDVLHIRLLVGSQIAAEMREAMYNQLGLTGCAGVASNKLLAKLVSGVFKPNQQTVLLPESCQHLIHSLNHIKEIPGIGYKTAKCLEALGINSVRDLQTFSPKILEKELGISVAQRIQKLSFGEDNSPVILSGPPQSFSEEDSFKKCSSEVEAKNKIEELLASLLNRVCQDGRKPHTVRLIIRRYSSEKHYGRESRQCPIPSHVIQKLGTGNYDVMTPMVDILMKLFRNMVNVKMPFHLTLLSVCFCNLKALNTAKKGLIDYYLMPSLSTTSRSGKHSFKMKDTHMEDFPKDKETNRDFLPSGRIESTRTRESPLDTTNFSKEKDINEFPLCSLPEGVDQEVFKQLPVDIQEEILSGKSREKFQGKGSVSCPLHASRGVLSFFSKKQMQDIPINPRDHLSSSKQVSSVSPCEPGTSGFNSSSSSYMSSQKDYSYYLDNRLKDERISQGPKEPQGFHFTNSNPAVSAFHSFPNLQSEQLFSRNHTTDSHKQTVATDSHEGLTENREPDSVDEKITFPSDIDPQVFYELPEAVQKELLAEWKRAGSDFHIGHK
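Fluorescent replication assay read twice, at 0 min and 10 min after adding 50 nM (final) substrate. Enzyme (10 nM) and compounds were first incubated 15 min at room temperature; enzyme-free buffer wells were negative controls.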
Pol beta inh – qHTS Assay for Inhibitors of DNA Polymerase Beta. Pol beta primer extension/strand displacement, fluorescence kinetic. Potency, µM (highest dose often 114 µM), actives largely listed as inhibitors. 1.3% of 340,000 active. AID 485314, 2010
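Kinetic readout of DNA synthesis with strand displacement by Pol beta. Compound and 10 nM enzyme sit 15 min at room temperature; 50 nM substrate starts the reaction, read immediately and at 10 min.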
APE1 inh – qHTS Assay for Inhibitors of the Human Apurinic/apyrimidinic Endonuclease 1 (APE1). 0.35% of 350,000 active. recombinant APE1, TAMRA/BHQ-2 abasic DNA cleavage fluorescence. Potency, µM (series often up to 65.8 µM), hits mostly inhibitors. DNA repair nuclease/redox regulator APEX1 (Homo sapiens), P27695; note: nearly all actives have a fitted effect of over 55% in size
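Endonuclease cleavage of a quenched abasic-site DNA duplex (50 nM) by APE1 (0.75 nM) was tracked by TAMRA dequenching. Compounds were preincubated with enzyme 15 min at room temperature; data normalized to buffer-only and DMSO wells plus NSC13755 control.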
L3MBTL1 inh – qHTS Assay for the Inhibitors of L3MBTL1; Potency, µM (doses to about 57.1 µM), hits mostly inhibitors; Lethal(3)malignant brain tumor-like protein 1 (Homo sapiens), Q9Y468; 0.66% of 230,000 active; AlphaScreen L3MBTL1–H3K9me1 peptide binding; note: nearly all actives have a fitted effect of over 60% in size
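AlphaScreen assay: L3MBTL1 (50 nM final) was preincubated 30 min at room temperature with biotinylated H3(1-15)K9me1 peptide (75 nM final), then 30 min with library compounds; streptavidin donor and nickel chelate acceptor beads (10 ug/mL final) added, 30 min dark.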
Numbers stand for hits; . = inactive; ? = inconclusive; / = not tested or not shown; ! = a repeat was not active; [ ] = another dose, or the depositor's remark. Calls come from the whole dose curve; as a rule, active = well fitted curve in the direction sought with a large enough effect; inconclusive = small, poorly fitted or top-dose-only effect, or another doubt; inactive = no such curve, though single readings can be large; an effect the other way counts as inactive or inconclusive.

SMILES | POLK inh | Pol eta inh | POLI inh | Pol beta inh | APE1 inh | L3MBTL1 inh
CCS(=O)(=O)c1cccc(C(=O)Nc2ccc(-c3nc4ccccc4s3)c(O)c2)c1 | . | ? | ? | 20µM | / | /
Cc1cc(C(=O)C(C)Cl)c(C)n1Cc1ccco1 (configuration not stated) | ? | 71µM | 16µM | ? | ? | .
N#CC1=C2SCN(Cc3ccccc3)CN2C(=O)CC1c1ccc2c(c1)OCO2 (configuration not stated) | . | . | . | 45µM | . | .
CC1(C)C(=O)Nc2ccccc2N1C(=O)COC(=O)c1cccs1 | ? | 25.1µM | ? | / | . | .
COc1cc(/C=C2\SC(=Nc3ccccc3OC)NC2=O)ccc1O | . | . | . | . | . | .
COc1ccc2c(c1)n([O-])c1c([n+]2=O)CCC1 | . | 22.4µM | ? | . | . | /
COc1ccc2c(c1)C(c1ccc3c(c1)OCO3)CC(=O)O2 (configuration not stated) | . | / | / | / | . | /
C=C1c2cccc(O)c2C(=O)C2C(=O)[C@]3(O)C(=O)C(C(N)=O)C(=O)[C@@H](N(C)C)[C@@H]3[C@@H](O)[C@H]12 (some centres not stated) | ? | ? | 1.26µM | / | . | 0.891µM
CCOC(=O)CCc1c(C)nc2cc(-c3cc(OC)cc(OC)c3)[nH]n2c1=O | . | . | . | 28µM | / | /
O=C(Nc1cccc(Cl)c1)c1ccc(=O)[nH]n1 | . | . | 17.8µM | . | . | /
CN(Cc1ccccc1)c1ccc(/C=C/c2sc3ccccc3[n+]2C)cc1 | . | / | . | / | / | /
COc1ccc(NC(=O)CNC(=O)Cn2c(C)cc3ccccc3c2=O)c(OC)c1 | . | . | . | 79.4µM | . | .
O=C(NCc1ccco1)c1ccccc1F | . | 22.4µM | ? | ? | . | /
CCN(CC(=O)Nc1cc(Cl)ccc1C)C(=O)CCS(=O)(=O)c1ccc(C)cc1 | . | . | . | / | . | .
Cc1ccccc1NC(=O)COC(=O)c1ccccc1OCC(=O)Nc1ccc(Br)cc1 | . | / | . | / | / | /
CC(=O)c1ccc(NC(=O)CSc2ccc(-c3sc(C)nc3C)nn2)cc1 | . | . | ? | 20µM | . | /
CC(C(=O)NC1C(=O)N2C(C(=O)O)=C(CSc3nnnn3C)CSC12)n1cc(Cl)cn1 (configuration not stated) | . | 35µM | ? | ? | . | /
CN(C)c1ccc(CNC(=O)CCNS(=O)(=O)c2cc(Br)cnc2N)cc1 | . | . | . | . | . | /
CO/N=C(/C(=O)N[C@@H]1C(=O)N2C(C(=O)O)=C(COC(N)=O)CS[C@H]12)c1ccco1 | ? | / | / | / | . | /
Cc1cc(C)cc(NC(=O)Nc2ccc(NC(=O)c3ccccc3O)cc2)c1 | . | . | . | 35µM | . | /
OCC1O[C@@H](O[C@@H]2C(CO)OC(O)C(O)C2O)C(O)C(O)C1O (some centres not stated) | .[19.4 µM] | / | / | / | / | /
Cc1cc(NC(=O)C2CC=CCC2C(=O)O)no1 (configuration not stated) | . | ? | . | 22µM | . | .
CC1CCC2C(=O)N3C(CCC(C)C3c3ccc(-c4ccco4)cc3)C(=O)N2C1c1ccc(-c2ccco2)cc1 (configuration not stated) | / | / | / | / | 4µM | /
C[n+]1c(-c2ccccc2)cc2c(=Cc3ccccc3)c3ccccc3n21 | . | . | 50µM | / | / | /
C/C=C\C1=C(CO)C(=O)[C@@H]2OC2C1=O (some centres not stated) | / | / | / | / | 1.58µM | /
COc1ccc(NC(=O)CCc2nnc3ccc(NCc4ccc5c(c4)OCO5)nn23)cc1 | . | . | 45µM | ? | . | /
O=C(Nc1ccccc1)c1ccccc1O | . | . | . | . | . | .

Compound activity from PubChem BioAssay.
